The panel holds about 79,000 compounds, 15% with a hit somewhere; the sample as a whole holds those more often. Values without a mark were called inactive. The source made the active and inactive calls. No stated cut-off is given here; in the data, active means growth inhibition above about 70%; inactive means the rest.

Data on 20 compounds can be found in PubChem BioAssay (NCI).

Experiment [1] is described as follows: NCI Yeast Anticancer Drug Screen. Data for the rad50 strain (AID 155).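 Further: 0% = growth of vehicle-only cultures of the same strain.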 Particulars: S. cerevisiae rad50 strain growth inhibition, active compounds read high; at 50.0 µM unless noted. The gist of the method:
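Yeast carrying a defined DNA repair defect were exposed to test compounds, and growth was compared with vehicle-treated controls to give percent inhibition.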

Experiment [2] is described as follows: NCI Yeast Anticancer Drug Screen. Data for the mec2-1 strain (AID 157). The settings on record: S. cerevisiae mec2-1 strain, active compounds read high; at 50.0 µM unless noted. The gist of the method: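 Mutant yeast (mec2-1) grown with compound; growth inhibition relative to vehicle control reported.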
Experiment [3] in a line: NCI Yeast Anticancer Drug Screen. Data for the sgs1 mgt1 strain (AID 161).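 Further: 0% = growth of cultures given vehicle only.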 Particulars: S. cerevisiae sgs1 mgt1 strain, active compounds read high; at 50.0 µM unless noted. The method, boiled down: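 Compounds are added to genetically altered yeast, and growth is compared with cultures given vehicle alone to give percent inhibition.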
The nature of experiment [4]: NCI Yeast Anticancer Drug Screen. Data for the cln2 rad14 strain (AID 165).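 Further: 0% = growth equal to vehicle treated cultures.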 Particulars: S. cerevisiae cln2 rad14 strain, active compounds read high; at 50.0 µM unless noted. The method, boiled down:
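Readout is yeast growth inhibition versus vehicle-treated controls, using a strain with cln2 and rad14 alterations exposed to compound.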

Experiment [5] can be described thus: NCI Yeast Anticancer Drug Screen. Data for the bub3 strain (AID 167). Particulars: S. cerevisiae bub3 mutant strain, active compounds read high; at 50.0 µM unless noted. The method, boiled down:
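Compounds were applied to a genetically altered yeast strain carrying a cell-cycle control defect. Growth inhibition was scored against vehicle-treated controls.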

Experiment [6] can be described thus: NCI Yeast Anticancer Drug Screen. Data for the mlh1 rad18 strain (AID 175). The settings on record: S. cerevisiae mlh1 rad18 strain growth inhibition, active compounds read high; at 50.0 µM unless noted. The method, boiled down:
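Genetically defined yeast (DNA repair-deficient) exposed to compounds; growth inhibition determined relative to vehicle.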

With `Cc1ccc(C2=NN(c3ccccc3)C(c3ccccc3)C2NC2CCCCC2)cc1` (stereo not given), the growth inhibition is 41.1% in experiment [1]; -12.3% in experiment [2]; 19.6% in experiment [3]; -27.4% in experiment [4]; 0.5% in experiment [5]; 10.3% in experiment [6].
Consider `CCC(=O)Cc1nc2n(c1O)/C(=N/C(=O)Nc1ccc(Cl)cc1)N=N2`, for which the growth inhibition in experiment [1] was -2.05%; in experiment [2], -7.5%; in experiment [3], -2.9%; in experiment [4] it was -35.8%; in experiment [5], -15.2%; in experiment [6], 11.6%.
On to `CCC(=O)C(C)=O`, for which the growth inhibition was 16.9% in experiment [1]; 3.9% in experiment [2]; 13.1% in experiment [3]; -4% in experiment [4]; 0.15% in experiment [5]; 11.7% in experiment [6].
`Cc1cc2ccccc2c[n+]1CC(O)C[n+]1cc2ccccc2cc1C`: the growth inhibition in experiment [1] is -18.9%; in experiment [2], -31.1%; in experiment [3] it was -36.4%; in experiment [4], -27.7%; in experiment [5] it was -45%; in experiment [6] it was -0.8%.
Consider `CC1COC(C)(C)P(=O)(c2ccccc2)C1` (stereo not given), for which the growth inhibition in experiment [1] is -6.9%; in experiment [2], -9%; in experiment [3], -11.3%; in experiment [4], 16.2%; in experiment [5], -7.15%; in experiment [6] it was -27.4%.
As for `c1ccc(C2c3ccccc3CN2c2ccccc2)cc1` (stereo not given), the growth inhibition was 25.4% in experiment [1]; 6.2% in experiment [2]; 11.4% in experiment [3]; 9.4% in experiment [4]; 23.1% in experiment [5]; 2.35% in experiment [6].
For `Nc1ccc(C(=O)O)cc1N`, the growth inhibition in experiment [1] was 17.5%; in experiment [2], 46.6%; in experiment [3], 15.4%; in experiment [4], 15.3%; in experiment [5], 1.45%; in experiment [6] it was 45.5%.
Take `O=c1cc(N2CCOCC2)n2ccccc2n1`: the growth inhibition is -4.4% in experiment [1]; -4.15% in experiment [2]; 8% in experiment [3]; -20.6% in experiment [4]; -8.35% in experiment [5]; 8.1% in experiment [6].
Take `CCCCCCCCCCCCCCCCNC(=O)C(=O)/C=C(\O)c1ccc(C)cc1`: the growth inhibition in experiment [1] is 1.15%; in experiment [2], -24.4%; in experiment [3], 18.8%; in experiment [4] it was -44.5%; in experiment [5] it was 0.6%; in experiment [6] it was 1.4%.
On to `Cc1cc(C)c([N+](=O)[O-])cc1N`, for which the growth inhibition was 20.9% in experiment [1]; 15.1% in experiment [2]; 26.6% in experiment [3]; 13.5% in experiment [4]; 22.8% in experiment [5]; 19.6% in experiment [6].
Regarding `CC(=O)OCC1CCCC(C)C1COC(C)=O` (stereo not given), the growth inhibition in experiment [1] was 2%; in experiment [2], -8.7%; in experiment [3] it was -16.1%; in experiment [4] it was -24.1%; in experiment [5], 20.3%; in experiment [6], -2.95%.
For `COc1cc(Nc2nc3ccc(C(F)(F)F)cc3nc2C(=O)O)cc(OC)c1OC`, the growth inhibition in experiment [1] was 15.8%; in experiment [2], 20.3%; in experiment [3] it was 29.9%; in experiment [4], 48.7%; in experiment [5] it was 24.8%; in experiment [6], 10.3%.
On to `Cc1ccc(S(=O)(=O)N(C)CCCC#N)cc1`, for which the growth inhibition is -11.4% in experiment [1]; -16.3% in experiment [2]; 6.2% in experiment [3]; -3.1% in experiment [4]; -6.6% in experiment [5]; -19.6% in experiment [6].
Regarding `CCOC(=O)c1cc(/C=C/C(C)=C/C(=O)OC)n(C)c1C`, the growth inhibition is 74.5% (active) in experiment [1]; 56% in experiment [2]; 79.5% (active) in experiment [3]; 34.5% in experiment [4]; 80.2% (active) in experiment [5]; 58.5% in experiment [6].
As to `O=C(CI)NCc1cn(C2CC(O)C(CO)O2)c(=O)[nH]c1=O` (stereo not given), the growth inhibition was 4.9% in experiment [1]; 3.85% in experiment [2]; 5.85% in experiment [3]; 19.8% in experiment [4]; 1.15% in experiment [5]; 3.3% in experiment [6].
With `CC(C)NC(=O)OCc1c(COC(=O)NC(C)C)c(-c2ccc(F)cc2F)n2c1CCC2`, the growth inhibition was 12% in experiment [1]; 4% in experiment [2]; 10% in experiment [3]; 8.6% in experiment [4]; -13.6% in experiment [5]; -12.7% in experiment [6].
Turning to `COC(=O)c1cc(NC(=O)Nc2cc(C(F)(F)F)ccc2Cl)cc(C(=O)OC)c1`, the growth inhibition was -24.2% in experiment [1]; -32% in experiment [2]; -9.65% in experiment [3]; -22.9% in experiment [4]; -0.55% in experiment [5]; -38.2% in experiment [6].
Take `COc1nc(NC2OC(CO)C(O)C(O)C2O)c(C(=O)CCl)c(=O)n1C` (stereo not given): the growth inhibition in experiment [1] is 3.9%; in experiment [2], 4.2%; in experiment [3], -15.8%; in experiment [4], -7.45%; in experiment [5] it was -3.4%; in experiment [6], 4.05%.
As to `CCCCCC1CC(C(C)=O)CN1c1ccc(F)cc1` (stereo not given), the growth inhibition in experiment [1] was -0.95%; in experiment [2], 8.4%; in experiment [3] it was 11.8%; in experiment [4] it was 8.7%; in experiment [5] it was -1%; in experiment [6], -2%.
With `Cn1c2ccc(Cl)cc2c2ccc3c(c21)C(=O)C=CC3=O`, the growth inhibition is -21.9% in experiment [1]; -33% in experiment [2]; -18.3% in experiment [3]; 14.2% in experiment [4]; -25.2% in experiment [5]; -8.05% in experiment [6].
